What all share (experiment): DAPPL (digital affinity profiling via proximity ligation, sequencing); 10 mM Tris-HCl pH 7.5, 50 mM NaCl, 1 mM DTT, 4% glycerol, room temperature, 30 min; GST-TFs on glutathione beads, 16-mer random dsDNA library, 0.1% formaldehyde crosslink after washing; high values mean tight binding
Common to all, as to conditions: protein: recombinant; tags: N-terminal GST; dsDNA, one strand shown

One assay concerns the target T1, ELK1 (Homo sapiens, UniProt P19419 1-428).
T1 sequence: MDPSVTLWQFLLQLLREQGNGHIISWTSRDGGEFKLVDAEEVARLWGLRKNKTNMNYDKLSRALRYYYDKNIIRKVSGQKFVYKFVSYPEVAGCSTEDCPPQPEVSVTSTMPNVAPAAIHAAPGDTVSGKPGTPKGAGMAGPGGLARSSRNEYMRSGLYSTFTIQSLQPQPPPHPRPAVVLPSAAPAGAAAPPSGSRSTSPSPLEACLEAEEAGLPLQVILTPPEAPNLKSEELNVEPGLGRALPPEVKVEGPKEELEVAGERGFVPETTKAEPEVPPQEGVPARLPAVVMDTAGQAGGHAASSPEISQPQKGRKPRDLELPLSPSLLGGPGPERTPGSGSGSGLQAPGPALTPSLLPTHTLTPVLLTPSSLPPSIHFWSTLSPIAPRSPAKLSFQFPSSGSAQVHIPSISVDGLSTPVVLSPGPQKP
In short, it runs like this:
(§1)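 Binding signal is each hexamer's read frequency for a factor divided by its frequency in the tag-only sample. The factors were GST-fused human transcription factors from yeast, captured on glutathione beads, DNA-barcoded and pooled with that sample. Pools were incubated with 200 nmole of a random double-stranded 16-mer DNA library in Tris/NaCl/DTT/glycerol buffer at room temperature for 30 min, then washed, crosslinked with 0.1% formaldehyde, proximity-ligated with BsaI/T4 ligase (1 h, 37 °C), PCR-amplified and sequenced on an Illumina NextSeq500.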

A further assay has as its target T2, GABPA (Homo sapiens, UniProt Q06546 1-454).
T2 sequence: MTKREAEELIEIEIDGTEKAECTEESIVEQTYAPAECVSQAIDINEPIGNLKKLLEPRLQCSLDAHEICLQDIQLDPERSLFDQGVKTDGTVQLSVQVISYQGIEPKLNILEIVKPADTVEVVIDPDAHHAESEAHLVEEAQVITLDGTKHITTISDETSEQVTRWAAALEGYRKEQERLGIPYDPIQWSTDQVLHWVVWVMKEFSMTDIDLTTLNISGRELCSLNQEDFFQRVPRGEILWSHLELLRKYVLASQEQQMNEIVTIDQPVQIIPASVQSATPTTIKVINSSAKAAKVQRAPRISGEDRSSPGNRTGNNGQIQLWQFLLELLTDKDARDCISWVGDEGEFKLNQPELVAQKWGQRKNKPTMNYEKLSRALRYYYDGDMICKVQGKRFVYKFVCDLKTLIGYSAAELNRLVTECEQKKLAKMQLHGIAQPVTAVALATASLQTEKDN
An outline of the steps: as §1

The target of the next assay is T3, ERG (Homo sapiens, UniProt P11308 1-479).
T3 sequence: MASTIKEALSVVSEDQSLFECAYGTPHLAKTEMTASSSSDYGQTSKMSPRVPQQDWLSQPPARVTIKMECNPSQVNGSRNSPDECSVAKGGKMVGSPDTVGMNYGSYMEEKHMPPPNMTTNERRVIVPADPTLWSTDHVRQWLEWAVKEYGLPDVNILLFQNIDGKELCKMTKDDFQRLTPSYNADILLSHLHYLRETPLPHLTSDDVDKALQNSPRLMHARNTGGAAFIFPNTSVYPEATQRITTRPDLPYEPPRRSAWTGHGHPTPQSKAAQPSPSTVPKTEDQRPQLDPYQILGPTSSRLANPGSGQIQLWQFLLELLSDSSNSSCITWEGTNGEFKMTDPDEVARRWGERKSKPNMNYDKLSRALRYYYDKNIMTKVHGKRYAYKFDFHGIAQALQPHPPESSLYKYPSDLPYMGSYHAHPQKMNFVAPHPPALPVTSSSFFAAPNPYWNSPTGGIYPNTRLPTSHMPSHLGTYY
An outline of the steps: as §1

The next assay concerns the target ELF1 (Homo sapiens, UniProt P32519 1-619). An outline of the steps: as §1
A further assay addresses T4, EHF (Homo sapiens, UniProt Q9NZC4 1-300).
T4 sequence: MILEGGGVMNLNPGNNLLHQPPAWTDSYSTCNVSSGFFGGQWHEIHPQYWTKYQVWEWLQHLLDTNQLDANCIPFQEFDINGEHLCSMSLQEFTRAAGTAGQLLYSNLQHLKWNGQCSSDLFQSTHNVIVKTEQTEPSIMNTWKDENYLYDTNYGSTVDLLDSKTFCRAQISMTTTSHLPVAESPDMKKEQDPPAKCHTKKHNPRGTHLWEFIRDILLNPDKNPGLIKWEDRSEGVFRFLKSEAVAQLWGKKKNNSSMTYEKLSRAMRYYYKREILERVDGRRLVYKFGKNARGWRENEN
An outline of the steps: as §1

For a further assay, the target named is SPI1 (Homo sapiens, UniProt P17947 1-270). In short, it runs like this:
as §1

The target in the next assay is SPIB (Homo sapiens, UniProt Q01892 1-262). In short, it runs like this: as §1
SPIB, sequence (Q01892 whole entry): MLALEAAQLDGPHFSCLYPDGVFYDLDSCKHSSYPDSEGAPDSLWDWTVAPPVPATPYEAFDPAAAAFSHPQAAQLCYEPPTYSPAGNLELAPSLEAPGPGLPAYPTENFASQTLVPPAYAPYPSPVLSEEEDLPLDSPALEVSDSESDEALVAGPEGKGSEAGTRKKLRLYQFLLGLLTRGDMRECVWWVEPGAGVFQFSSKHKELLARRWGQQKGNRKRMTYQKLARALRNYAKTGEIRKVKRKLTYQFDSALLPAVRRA
The next assay addresses T5, FEV (Homo sapiens, UniProt Q99581 1-238).
T5 sequence: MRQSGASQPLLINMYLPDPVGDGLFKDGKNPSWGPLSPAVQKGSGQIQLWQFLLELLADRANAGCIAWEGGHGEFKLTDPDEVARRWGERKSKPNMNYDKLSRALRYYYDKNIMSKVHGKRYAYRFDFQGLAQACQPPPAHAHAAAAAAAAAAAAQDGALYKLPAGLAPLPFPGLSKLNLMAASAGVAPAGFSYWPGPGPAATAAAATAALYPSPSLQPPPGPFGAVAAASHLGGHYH
In short, it runs like this: as §1

The target in a further assay is ETV5 (Homo sapiens, UniProt P41161 1-510). An outline of the steps:
as §1

Another assay addresses ELF4 (Homo sapiens, UniProt Q99607 1-663). In short, it runs like this:
as §1

A further assay concerns the target T6, ELK4 (Homo sapiens, UniProt P28324-2 1-405).
T6 sequence: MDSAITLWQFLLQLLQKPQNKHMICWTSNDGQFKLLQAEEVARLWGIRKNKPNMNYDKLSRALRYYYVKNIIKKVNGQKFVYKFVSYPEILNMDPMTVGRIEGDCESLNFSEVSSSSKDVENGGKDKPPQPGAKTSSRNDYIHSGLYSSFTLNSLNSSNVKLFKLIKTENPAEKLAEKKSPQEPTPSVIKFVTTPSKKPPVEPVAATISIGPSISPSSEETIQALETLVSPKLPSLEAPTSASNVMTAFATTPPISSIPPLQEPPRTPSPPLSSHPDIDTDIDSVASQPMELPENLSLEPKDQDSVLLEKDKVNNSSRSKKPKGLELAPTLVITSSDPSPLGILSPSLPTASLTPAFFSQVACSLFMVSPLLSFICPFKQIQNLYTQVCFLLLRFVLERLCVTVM
An outline of the steps: as §1

The target in the next assay is T7, ETV2 (Homo sapiens, UniProt O00321 1-342).
T7 sequence: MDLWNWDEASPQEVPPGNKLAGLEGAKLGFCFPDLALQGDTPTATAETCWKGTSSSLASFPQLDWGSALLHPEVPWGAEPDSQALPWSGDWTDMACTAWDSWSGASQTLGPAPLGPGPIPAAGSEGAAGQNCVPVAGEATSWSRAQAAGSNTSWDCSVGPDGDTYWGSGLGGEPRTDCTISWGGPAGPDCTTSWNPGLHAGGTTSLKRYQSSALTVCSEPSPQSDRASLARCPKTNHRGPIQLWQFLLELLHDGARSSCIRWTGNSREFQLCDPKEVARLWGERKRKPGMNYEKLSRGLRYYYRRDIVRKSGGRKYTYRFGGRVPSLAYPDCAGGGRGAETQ
In short, it runs like this: as §1

The target of a further assay is T8, ELF3 (Homo sapiens, UniProt P78545 1-371).
T8 sequence: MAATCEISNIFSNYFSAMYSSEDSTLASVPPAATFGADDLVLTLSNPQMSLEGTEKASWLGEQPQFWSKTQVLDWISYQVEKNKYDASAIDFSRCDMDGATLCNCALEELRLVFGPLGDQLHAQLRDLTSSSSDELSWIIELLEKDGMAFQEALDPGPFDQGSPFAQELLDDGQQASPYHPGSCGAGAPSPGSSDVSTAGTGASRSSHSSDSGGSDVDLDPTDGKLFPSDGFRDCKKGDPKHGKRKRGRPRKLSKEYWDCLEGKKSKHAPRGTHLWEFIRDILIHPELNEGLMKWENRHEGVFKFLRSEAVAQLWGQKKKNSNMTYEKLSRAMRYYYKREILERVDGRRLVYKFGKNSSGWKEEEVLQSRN
An outline of the steps: as §1

The target of the next assay is ETV1 (Homo sapiens, UniProt P50549 1-477). An outline of the steps:
as §1

For the next assay, the target named is T9, ERF (Homo sapiens, UniProt P50548 1-548).
T9 sequence: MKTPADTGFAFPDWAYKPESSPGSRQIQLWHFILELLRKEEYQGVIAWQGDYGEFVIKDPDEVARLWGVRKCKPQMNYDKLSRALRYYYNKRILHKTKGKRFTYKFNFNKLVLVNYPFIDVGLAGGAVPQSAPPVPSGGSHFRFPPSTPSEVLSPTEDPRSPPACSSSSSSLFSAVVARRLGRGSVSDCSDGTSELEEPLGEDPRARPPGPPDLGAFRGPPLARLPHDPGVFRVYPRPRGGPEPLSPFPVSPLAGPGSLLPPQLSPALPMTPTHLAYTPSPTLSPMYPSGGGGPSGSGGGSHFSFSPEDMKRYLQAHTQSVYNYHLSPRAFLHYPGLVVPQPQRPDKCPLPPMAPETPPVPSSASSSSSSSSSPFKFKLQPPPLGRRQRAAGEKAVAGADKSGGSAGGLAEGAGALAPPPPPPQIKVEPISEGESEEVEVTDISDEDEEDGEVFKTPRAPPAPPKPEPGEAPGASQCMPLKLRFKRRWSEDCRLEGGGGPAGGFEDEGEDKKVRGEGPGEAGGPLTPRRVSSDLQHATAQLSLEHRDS
An outline of the steps:
as §1

The target of a further assay is T10, ETV3L (Homo sapiens, UniProt Q6ZN32 1-361).
T10 sequence: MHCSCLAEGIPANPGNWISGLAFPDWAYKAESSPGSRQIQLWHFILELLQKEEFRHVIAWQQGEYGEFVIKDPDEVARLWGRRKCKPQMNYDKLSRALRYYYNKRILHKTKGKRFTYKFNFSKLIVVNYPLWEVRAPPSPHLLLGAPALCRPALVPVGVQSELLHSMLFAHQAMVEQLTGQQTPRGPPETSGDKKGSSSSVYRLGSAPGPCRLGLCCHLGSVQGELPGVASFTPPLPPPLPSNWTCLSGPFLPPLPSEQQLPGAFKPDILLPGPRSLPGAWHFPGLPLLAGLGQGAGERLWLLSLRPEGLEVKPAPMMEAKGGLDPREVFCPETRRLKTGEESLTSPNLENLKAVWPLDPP
An outline of the steps: as §1

For the next assay, the target named is T11, ETS2 (Homo sapiens, UniProt P15036 1-469).
T11 sequence: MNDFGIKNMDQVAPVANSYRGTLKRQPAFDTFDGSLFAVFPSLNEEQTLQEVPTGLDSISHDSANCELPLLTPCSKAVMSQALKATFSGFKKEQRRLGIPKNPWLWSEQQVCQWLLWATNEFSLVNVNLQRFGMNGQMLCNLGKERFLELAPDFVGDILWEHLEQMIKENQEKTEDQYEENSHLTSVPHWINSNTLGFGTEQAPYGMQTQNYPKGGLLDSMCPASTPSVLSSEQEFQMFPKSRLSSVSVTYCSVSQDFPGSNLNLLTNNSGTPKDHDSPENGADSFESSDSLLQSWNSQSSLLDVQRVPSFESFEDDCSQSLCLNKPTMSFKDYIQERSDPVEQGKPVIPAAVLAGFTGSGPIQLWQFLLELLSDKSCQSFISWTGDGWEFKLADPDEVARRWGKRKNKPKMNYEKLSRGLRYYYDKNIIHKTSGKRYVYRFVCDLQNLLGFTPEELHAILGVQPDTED
An outline of the steps: as §1

For the next assay, the target named is T12, ETV3 (Homo sapiens, UniProt P41162-2 1-143).
T12 sequence: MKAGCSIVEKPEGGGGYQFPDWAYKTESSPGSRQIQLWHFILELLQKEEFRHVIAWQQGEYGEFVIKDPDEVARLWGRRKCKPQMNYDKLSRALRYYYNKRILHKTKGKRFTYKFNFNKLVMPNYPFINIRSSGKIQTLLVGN
An outline of the steps: as §1

A further assay addresses ETV6 (Homo sapiens, UniProt P41212 1-452). An outline of the steps: as §1

ELF1, sequence (P32519 whole entry): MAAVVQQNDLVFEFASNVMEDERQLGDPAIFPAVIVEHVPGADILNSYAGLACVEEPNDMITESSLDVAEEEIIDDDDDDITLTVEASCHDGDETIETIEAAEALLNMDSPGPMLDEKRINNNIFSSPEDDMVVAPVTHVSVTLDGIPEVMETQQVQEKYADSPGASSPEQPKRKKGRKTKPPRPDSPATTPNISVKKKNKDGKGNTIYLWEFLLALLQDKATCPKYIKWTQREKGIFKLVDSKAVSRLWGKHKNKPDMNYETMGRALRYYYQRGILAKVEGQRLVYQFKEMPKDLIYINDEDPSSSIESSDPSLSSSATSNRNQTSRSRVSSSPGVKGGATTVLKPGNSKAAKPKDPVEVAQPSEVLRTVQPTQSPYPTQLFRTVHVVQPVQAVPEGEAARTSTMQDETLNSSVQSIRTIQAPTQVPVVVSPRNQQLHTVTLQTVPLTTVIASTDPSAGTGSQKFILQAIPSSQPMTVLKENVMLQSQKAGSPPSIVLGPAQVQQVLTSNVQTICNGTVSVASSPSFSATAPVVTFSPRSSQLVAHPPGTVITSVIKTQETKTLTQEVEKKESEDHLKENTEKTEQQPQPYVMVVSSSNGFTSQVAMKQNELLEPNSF
ETV1, sequence (P50549 whole entry): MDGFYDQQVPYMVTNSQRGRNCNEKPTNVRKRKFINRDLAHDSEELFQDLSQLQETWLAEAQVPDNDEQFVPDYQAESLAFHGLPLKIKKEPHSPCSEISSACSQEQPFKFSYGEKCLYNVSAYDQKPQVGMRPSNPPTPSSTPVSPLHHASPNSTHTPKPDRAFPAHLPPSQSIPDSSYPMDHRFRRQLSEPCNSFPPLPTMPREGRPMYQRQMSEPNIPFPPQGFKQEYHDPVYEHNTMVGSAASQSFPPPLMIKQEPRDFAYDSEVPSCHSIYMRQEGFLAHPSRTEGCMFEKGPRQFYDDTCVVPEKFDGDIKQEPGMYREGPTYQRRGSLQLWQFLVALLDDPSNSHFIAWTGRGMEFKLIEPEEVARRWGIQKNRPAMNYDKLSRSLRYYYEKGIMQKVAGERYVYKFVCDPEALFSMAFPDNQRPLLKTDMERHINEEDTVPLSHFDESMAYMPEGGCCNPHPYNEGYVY
ELF4, sequence (Q99607 whole entry): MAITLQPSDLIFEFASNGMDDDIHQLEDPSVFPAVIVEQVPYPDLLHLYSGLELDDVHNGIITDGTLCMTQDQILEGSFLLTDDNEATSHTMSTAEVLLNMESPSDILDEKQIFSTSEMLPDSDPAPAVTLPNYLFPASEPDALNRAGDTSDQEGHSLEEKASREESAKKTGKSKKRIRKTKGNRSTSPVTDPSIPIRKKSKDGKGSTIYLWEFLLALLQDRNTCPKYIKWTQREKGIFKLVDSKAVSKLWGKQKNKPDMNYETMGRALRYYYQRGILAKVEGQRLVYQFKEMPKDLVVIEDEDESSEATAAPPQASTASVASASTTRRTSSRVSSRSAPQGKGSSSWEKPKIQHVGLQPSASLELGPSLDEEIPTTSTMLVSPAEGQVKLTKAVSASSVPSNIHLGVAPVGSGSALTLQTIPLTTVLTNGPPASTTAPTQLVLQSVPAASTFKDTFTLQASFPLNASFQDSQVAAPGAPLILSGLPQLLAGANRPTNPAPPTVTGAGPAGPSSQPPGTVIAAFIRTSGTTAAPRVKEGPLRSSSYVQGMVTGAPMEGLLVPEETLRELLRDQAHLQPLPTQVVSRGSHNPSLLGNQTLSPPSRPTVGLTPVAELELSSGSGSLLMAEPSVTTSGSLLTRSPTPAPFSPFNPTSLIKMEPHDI
ETV5, sequence (P41161 whole entry): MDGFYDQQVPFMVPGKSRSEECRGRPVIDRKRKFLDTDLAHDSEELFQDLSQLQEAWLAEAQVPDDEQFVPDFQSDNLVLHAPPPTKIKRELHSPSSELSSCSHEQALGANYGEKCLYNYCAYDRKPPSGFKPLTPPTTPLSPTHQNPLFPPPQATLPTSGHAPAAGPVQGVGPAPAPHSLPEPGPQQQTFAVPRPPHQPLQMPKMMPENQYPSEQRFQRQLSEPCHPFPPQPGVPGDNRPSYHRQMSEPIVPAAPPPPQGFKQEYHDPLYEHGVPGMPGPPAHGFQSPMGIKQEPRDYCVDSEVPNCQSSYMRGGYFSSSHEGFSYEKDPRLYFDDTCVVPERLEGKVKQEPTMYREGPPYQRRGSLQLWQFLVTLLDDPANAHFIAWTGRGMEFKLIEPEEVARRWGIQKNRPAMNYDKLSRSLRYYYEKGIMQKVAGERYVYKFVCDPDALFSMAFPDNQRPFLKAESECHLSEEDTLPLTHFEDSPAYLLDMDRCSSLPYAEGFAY
ETV6, sequence (P41212 whole entry): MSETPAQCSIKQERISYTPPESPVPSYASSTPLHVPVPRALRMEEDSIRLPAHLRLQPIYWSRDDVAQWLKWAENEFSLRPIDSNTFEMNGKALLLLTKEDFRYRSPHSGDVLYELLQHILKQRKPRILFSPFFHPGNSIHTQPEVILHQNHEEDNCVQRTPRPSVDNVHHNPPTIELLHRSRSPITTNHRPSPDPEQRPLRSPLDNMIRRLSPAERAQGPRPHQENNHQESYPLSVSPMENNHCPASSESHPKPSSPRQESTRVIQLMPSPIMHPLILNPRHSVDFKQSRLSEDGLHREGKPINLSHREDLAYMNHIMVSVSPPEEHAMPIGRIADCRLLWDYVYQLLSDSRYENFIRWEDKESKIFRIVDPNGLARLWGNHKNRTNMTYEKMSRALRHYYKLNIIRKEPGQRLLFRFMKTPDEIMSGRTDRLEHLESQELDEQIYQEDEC

As for CTAGCG, the binding signal is 1.12 fold enrichment (6-mer frequency, TF over GST control) with ELK1; 1.32 fold enrichment (6-mer frequency, TF over GST control) with GABPA; 1.19 fold enrichment (6-mer frequency, TF over GST control) with ERG; 1.11 fold enrichment (6-mer frequency, TF over GST control) with ELF1; 1.18 fold enrichment (6-mer frequency, TF over GST control) with EHF; 1.15 fold enrichment (6-mer frequency, TF over GST control) with SPI1. Besides, the binding signal is 1.17 fold enrichment (6-mer frequency, TF over GST control) with SPIB; 1.15 fold enrichment (6-mer frequency, TF over GST control) with FEV; 1.22 fold enrichment (6-mer frequency, TF over GST control) with ETV5; 1.1 fold enrichment (6-mer frequency, TF over GST control) with ELF4; 1.16 fold enrichment (6-mer frequency, TF over GST control) in the assay with ELK4; 1.09 fold enrichment (6-mer frequency, TF over GST control) in the assay with ETV2. Further, the binding signal is 1.05 fold enrichment (6-mer frequency, TF over GST control) with ELF3; 1.17 fold enrichment (6-mer frequency, TF over GST control) with ETV1; 1.31 fold enrichment (6-mer frequency, TF over GST control) with ERF; 1.07 fold enrichment (6-mer frequency, TF over GST control) in the assay with ETV3L; 1.18 fold enrichment (6-mer frequency, TF over GST control) in the assay with ETS2; 1.15 fold enrichment (6-mer frequency, TF over GST control) with ETV3. Further, the binding signal in the assay with ETV6 is 1.08 fold enrichment (6-mer frequency, TF over GST control).

(Values after article PMC7862700, “An all-to-all approach to the identification of sequence-specific readers for epigenetic DNA modifications on cytosine”.)
